From PubChem BioAssay
Pf growth 48h = inhibits P. falciparum growth in the first generation, 48 h; P. falciparum luciferase growth in erythrocytes, 48 h; Potency, µM (doses to about 28.7 µM), without a hit: at the highest dose activity change, negative = inhibition, usual class: inhibitors; hit rate 5.9% among 310,000; AID 504832; further: potency means the concentration at half of the fitted maximal effect; on the % scale 0 is the no-effect control and ±100 the full control effect
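Parasite viability was followed by luminescence of a genomically integrated firefly luciferase. Cultures held 0.1% parasitemia at 2% hematocrit (final), incubated under 5% CO2 at 37 C.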
Pf growth 96h = P. falciparum growth inhibition at 96 hours | P. falciparum luciferase reporter growth, 96 h | Potency, µM (top dose mostly 28.7 µM), without a hit: at the highest dose activity change, negative = inhibition, actives largely listed as inhibitors | hit rate 6.9% among 320,000 | AID 504834; further: potency means the concentration at half of the fitted maximal effect; on the % scale 0 is the no-effect control and ±100 the full control effect
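Delayed-death screen, second-generation endpoint: infected erythrocytes, 2% hematocrit, 0.05% parasitemia final; 96 hours at 37 C, 5% CO2; luciferase detection reagent; luminescence decrease equals reduced growth.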
Shiga toxin inh = blocks Shiga toxin action in Vero cells; hit rate 9.2% among 290,000; inhibition, % at 38.7 µM; Vero cells, Shiga toxin protein synthesis inhibition reporter; in the data active means inhibition mostly above about 28%, no sharp cut-off; inactive means mostly below about 43%; further: 0% is about no effect
Cycloheximide cs = counter-screen for Shiga toxin inhibitors: cycloheximide protein synthesis inhibition; cell reporter, cycloheximide protein synthesis inhibition counterscreen; max response, %; hit rate 12% among 300,000; AID 2314; in the data active means max response mostly above about 13%, no sharp cut-off; inactive means mostly below about 14%; further: read at 38.3 µM for the half of the compounds with a filed dose; 0% is about no effect
LmPK inh = LmPK (Leishmania mexicana) enzyme inhibition | Q27686 | purified LmPK, Kinase-Glo ATP luminescence, 1 h | Potency, µM (series often up to 57.5 µM), for inactives: top-dose activity change, negative = inhibition, hits mostly inhibitors | hit rate 0.37% among 290,000 | AID 1721; further: potency means the concentration at half of the fitted maximal effect; on the % scale 0 is the no-effect control and ±100 the full control effect
Target sequence (Q27686 whole entry, looked up): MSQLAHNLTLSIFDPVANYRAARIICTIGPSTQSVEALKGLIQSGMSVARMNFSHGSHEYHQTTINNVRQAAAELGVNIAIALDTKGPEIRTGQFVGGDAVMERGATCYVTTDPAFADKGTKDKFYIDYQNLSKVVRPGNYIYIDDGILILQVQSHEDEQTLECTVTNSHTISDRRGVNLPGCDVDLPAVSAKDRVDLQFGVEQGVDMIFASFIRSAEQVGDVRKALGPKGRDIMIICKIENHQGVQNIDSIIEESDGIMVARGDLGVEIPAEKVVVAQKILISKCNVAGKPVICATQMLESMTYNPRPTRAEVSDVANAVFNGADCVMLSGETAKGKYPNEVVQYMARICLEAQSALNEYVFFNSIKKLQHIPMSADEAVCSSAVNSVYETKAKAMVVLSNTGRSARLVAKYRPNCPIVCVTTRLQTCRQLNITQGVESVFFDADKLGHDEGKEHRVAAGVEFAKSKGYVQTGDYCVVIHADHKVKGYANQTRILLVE
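Screened at intermediate enzyme activity to detect both inhibitors and activators: LmPK at 0.1 nM, with a 0.5 nM enzyme column as activation reference. PEP 0.5 mM, ADP 0.1 mM; ATP detected by luminescence after 1 h.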
LmPK inh confirm = Confirms inhibition of Leishmania mexicana pyruvate kinase | purified LmPK, Kinase-Glo ATP luminescence, 1 h | hit rate 40% among 150 | Potency, µM (top dose mostly 57.5 µM), for inactives: at the top dose activity change, negative = inhibition, usual class: inhibitors | AID 2559 | shares compounds with LmPK inh;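 active means compounds giving a full or partial concentration-response curve, as inhibitors or activators; inconclusive means weak, top-dose-only or unclear curve responses; inactive means no response at any tested dose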
* = called active by the depositor; [ ] = another dose, or the depositor's remark. Only some compounds are listed: those with a hit (about 22% of all), similar ones and a draw of the others. Unless noted, the call rests on the fitted dose curve; in most records, active means well fitted inhibition curve with a large enough effect; inconclusive means small, poorly fitted or top-dose-only effect, or another doubt; inactive means no such curve, though single readings can be large or run the other way.

Screening COc1ccc(NC(=O)CSc2nnc(NC(=O)C3CC3)s2)cc1OC returned Pf growth 48h -16%, Pf growth 96h -21%, Shiga toxin inh 14, Cycloheximide cs 5 and LmPK inh -7%.
For Cn1cc(Cl)c(C(=O)Nc2nc3ccccc3s2)n1 the results were Pf growth 48h 230%, Pf growth 96h 270%, Shiga toxin inh 71*, Cycloheximide cs 42*, LmPK inh 7.9µM* and LmPK inh confirm inconclusive.
For CCCC1(C(=O)OCC)NC(c2cc(OC)c(OC)c(OC)c2)C2C(=O)N(CC)C(=O)C21 (stereo not drawn) the results were Pf growth 96h -27%, Shiga toxin inh -11, Cycloheximide cs -4 and LmPK inh 2%.
`CC1CN(C(=O)COC(=O)Cc2ccc(Cl)cc2)CC(C)O1` (stereo not drawn) gave Pf growth 48h inconclusive and Pf growth 96h 26%.
For Cc1nc2cc(-c3ccccc3)sc2c(=O)n1N the results were Pf growth 48h 247%, Pf growth 96h 5%, Shiga toxin inh -28, Cycloheximide cs -14, LmPK inh 2.2µM* and LmPK inh confirm 4.6µM*.
`COc1cc(/C=N/N2C(C)CCCC2C)cc(OC)c1O` (stereo not drawn) gave Pf growth 48h -19%, Pf growth 96h -1%, Shiga toxin inh -2, Cycloheximide cs -1, LmPK inh 2µM* and LmPK inh confirm inconclusive.
For Cc1c(C(=O)NC(=S)Nc2ccc(NC(=O)c3cccs3)cc2)oc2ccccc12 the results were Pf growth 48h -9%, Pf growth 96h inconclusive, Shiga toxin inh -15, Cycloheximide cs -5, LmPK inh 7.1µM* and LmPK inh confirm -13%.
For Cc1cc(NCc2ccccc2)nc2ccccc12 the results were Pf growth 48h inconclusive, Pf growth 96h 17%, Shiga toxin inh 19, Cycloheximide cs 15 and LmPK inh 6%.
Screening Cc1c(C)c2cc(Cl)c(OCC(=O)N3CCN(c4ccc(F)cc4)CC3)cc2oc1=O returned Pf growth 48h 8%, Pf growth 96h -1%, Shiga toxin inh -9, Cycloheximide cs -2 and LmPK inh 1%.
Clc1ccc2[nH]c3c(c2c1)CNCC3 was read as Pf growth 48h 4%[0.00184 µM], Pf growth 96h inconclusive, Shiga toxin inh -6, Cycloheximide cs -6 and LmPK inh 0%.
For CN(Cc1ccon1)Cc1cn(C)nc1-c1ccc2c(c1)OCCO2 the results were Pf growth 48h 20%, Pf growth 96h 1%, Shiga toxin inh 6, Cycloheximide cs -5, LmPK inh 6% and LmPK inh confirm -5%.
For Cc1ccc(CCNC(=O)CS(=O)Cc2nc(-c3cccs3)oc2C)cc1 (stereo not drawn) the results were Pf growth 48h -9%, Pf growth 96h -7%, Shiga toxin inh -11, Cycloheximide cs -2 and LmPK inh 5%.
O=C(COC(=O)CN1C(=O)C2CCCCC2C1=O)Nc1cc(F)ccc1F (stereo not drawn) was read as Pf growth 48h 45% and Pf growth 96h -2%.
`COC(=O)c1ccc(N2CCOCC2)c(NC(=O)Nc2cccc(OC)c2)c1` gave Pf growth 48h 4%, Pf growth 96h -31%, Shiga toxin inh -10, Cycloheximide cs -3 and LmPK inh 0%.
COc1cccc(/C=N/NC(=O)CSCC(=O)Nc2ccccc2)c1O was read as Pf growth 48h inconclusive, Pf growth 96h inconclusive, Shiga toxin inh -23, Cycloheximide cs -4 and LmPK inh 3%.
COc1ccc(C(=O)N=c2nc3ccccn3s2)cc1 was read as Pf growth 96h -8%, Shiga toxin inh 74, Cycloheximide cs 38*, LmPK inh inconclusive and LmPK inh confirm 16µM*.
Screening Cc1ccc(C(=O)/C=C/C(=O)c2ccc(C)cc2)cc1 returned Pf growth 48h inactive, Pf growth 96h -3%, Shiga toxin inh 41, Cycloheximide cs 16, LmPK inh 4µM* and LmPK inh confirm inconclusive.
